The campaign covered roughly 5,500 compounds. About 2,000 (36%) were called active. Roughly 18% stayed inconclusive and do not appear here. Rule as the data show it: active = normalized growth mostly below about 0.91 (no sharp cut-off); inconclusive = no clear call, values can overlap the other calls; inactive = mostly above about 0.92. The list shows a part of the results.
Experiment: chemical genetic growth profiling, strain panel (AID 1159580);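 also: tested at 20 µM; growth read once vehicle control cultures reached saturation at 30 °C; 1 = growth at the plate median or of vehicle wells; lower values mean less growth of the strain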
Conditions: growth OD

Measured: normalized growth

COP(=S)(OC)Oc1ccc([N+](=O)[O-])cc1
active: S. cerevisiae deletion strains, locus YOR270C, strain vph1, stronger effect = lower value 0.658
inactive: S. cerevisiae deletion strains, locus YJR075W, strain HOC1, stronger effect = lower value 0.993 | S. cerevisiae deletion strains, locus YKL009W, strain mrt4, stronger effect = lower value 0.962 | S. cerevisiae deletion strains, locus YKL068W, stronger effect = lower value 0.987 | S. cerevisiae deletion strains, locus YKL085W, strain MDH1 (second series), stronger effect = lower value 0.978 | S. cerevisiae deletion strains, locus YKL085W, strain MDH1, stronger effect = lower value 0.978 | S. cerevisiae deletion strains, locus YKL160W, strain elf1, stronger effect = lower value 0.993 | S. cerevisiae deletion strains, locus YKL190W, strain CNB1, stronger effect = lower value 0.975 | S. cerevisiae deletion strains, locus YKR001C, strain vps1, stronger effect = lower value 0.982 | S. cerevisiae deletion strains, locus YKR026C, strain gcn3, stronger effect = lower value 0.995 | S. cerevisiae deletion strains, locus YKR091W, strain srl3, stronger effect = lower value 0.992 | S. cerevisiae deletion strains, locus YLL001W, strain dnm1, stronger effect = lower value 0.995 | S. cerevisiae deletion strains, locus YLL026W, stronger effect = lower value 0.993 | S. cerevisiae deletion strains, locus YLL041C, strain sdh2, stronger effect = lower value 1 | S. cerevisiae deletion strains, locus YLR027C, strain aat2, stronger effect = lower value 0.998 | S. cerevisiae deletion strains, locus YLR039C, strain RIC1, stronger effect = lower value 0.877 | S. cerevisiae deletion strains, locus YLR058C, strain SHM2, stronger effect = lower value 0.975 | S. cerevisiae deletion strains, locus YLR102C, strain apc9, stronger effect = lower value 0.974 | S. cerevisiae deletion strains, locus YLR113W, strain HOG1, stronger effect = lower value 0.916 | S. cerevisiae deletion strains, locus YLR221C, strain rsa3, stronger effect = lower value 0.974 | S. cerevisiae deletion strains, locus YLR258W, strain gsy2, stronger effect = lower value 0.99 | S. cerevisiae deletion strains, locus YLR262C, strain YPT6 (second series), stronger effect = lower value 0.927 | S. cerevisiae deletion strains, locus YLR262C, strain YPT6, stronger effect = lower value 0.915 | S. cerevisiae deletion strains, locus YLR268W, strain sec22, stronger effect = lower value 0.993 | S. cerevisiae deletion strains, locus YLR320W, strain mms22, stronger effect = lower value 0.944 | S. cerevisiae deletion strains, locus YLR330W, strain CHS5, stronger effect = lower value 0.989 | S. cerevisiae deletion strains, locus YLR342W, strain FKS1 (second series), stronger effect = lower value 0.998 | S. cerevisiae deletion strains, locus YLR342W, strain FKS1, stronger effect = lower value 0.981 | S. cerevisiae deletion strains, locus YLR357W, strain rsc2, stronger effect = lower value 1 | S. cerevisiae deletion strains, locus YLR370C, strain arc18, stronger effect = lower value 0.991 | S. cerevisiae deletion strains, locus YLR371W, strain rom2, stronger effect = lower value 0.975 | S. cerevisiae deletion strains, locus YLR384C, strain iki3, stronger effect = lower value 0.971 | S. cerevisiae deletion strains, locus YLR418C, strain cdc73, stronger effect = lower value 0.991 | S. cerevisiae deletion strains, locus YML016C, strain PPZ1, stronger effect = lower value 0.951 | S. cerevisiae deletion strains, locus YML032C, strain rad52, stronger effect = lower value 0.981 | S. cerevisiae deletion strains, locus YML120C, strain ndi1, stronger effect = lower value 1 | S. cerevisiae deletion strains, locus YML124C, strain tub3, stronger effect = lower value 0.99 | S. cerevisiae deletion strains, locus YMR058W, strain fet3, stronger effect = lower value 1 | S. cerevisiae deletion strains, locus YMR078C, strain ctf18, stronger effect = lower value 0.974 | S. cerevisiae deletion strains, locus YMR125W, strain sto1, stronger effect = lower value 0.995 | S. cerevisiae deletion strains, locus YMR129W, stronger effect = lower value 0.991 | S. cerevisiae deletion strains, locus YMR205C, strain PFK2, stronger effect = lower value 0.97 | S. cerevisiae deletion strains, locus YMR223W, strain ubp8, stronger effect = lower value 0.99 | S. cerevisiae deletion strains, locus YMR231W, strain pep5, stronger effect = lower value 0.978 | S. cerevisiae deletion strains, locus YMR263W, strain SAP30, stronger effect = lower value 0.985 | S. cerevisiae deletion strains, locus YMR307W, strain GAS1, stronger effect = lower value 1.03 | S. cerevisiae deletion strains, locus YNL067W, strain RPL9B, stronger effect = lower value 0.984 | S. cerevisiae deletion strains, locus YNL071W, strain lat1, stronger effect = lower value 0.934 | S. cerevisiae deletion strains, locus YNL128W, strain TEP1, stronger effect = lower value 0.96 | S. cerevisiae deletion strains, locus YNL153C, strain GIM3, stronger effect = lower value 0.998 | S. cerevisiae deletion strains, locus YNL183C, strain NPR1, stronger effect = lower value 0.954 | S. cerevisiae deletion strains, locus YNL209W, strain ssb2, stronger effect = lower value 0.993 | S. cerevisiae deletion strains, locus YNL233W, strain BNI4, stronger effect = lower value 0.977 | S. cerevisiae deletion strains, locus YNL248C, strain rpa49, stronger effect = lower value 0.983 | S. cerevisiae deletion strains, locus YNL250W, strain rad50, stronger effect = lower value 0.981 | S. cerevisiae deletion strains, locus YNL271C, strain bni1, stronger effect = lower value 0.98 | S. cerevisiae deletion strains, locus YNL298W, strain CLA4, stronger effect = lower value 0.977 | S. cerevisiae deletion strains, locus YNL307C, strain MCK1, stronger effect = lower value 0.984 | S. cerevisiae deletion strains, locus YNL322C, strain KRE1 (second series), stronger effect = lower value 0.99 | S. cerevisiae deletion strains, locus YNL322C, strain KRE1, stronger effect = lower value 0.986 | S. cerevisiae deletion strains, locus YNR049C, strain mso1, stronger effect = lower value 1.01 | S. cerevisiae deletion strains, locus YNR052C, strain pop2, stronger effect = lower value 0.984 | S. cerevisiae deletion strains, locus YOL006C, strain TOP1, stronger effect = lower value 0.885 | S. cerevisiae deletion strains, locus YOL012C, strain htz1 1.15 | S. cerevisiae deletion strains, locus YOL147C, strain pex11, stronger effect = lower value 0.994 | S. cerevisiae deletion strains, locus YOR001W, strain rrp6, stronger effect = lower value 1 | S. cerevisiae deletion strains, locus YOR061W, strain CKA2, stronger effect = lower value 0.964 | S. cerevisiae deletion strains, locus YOR069W, strain VPS5, stronger effect = lower value 0.994 | S. cerevisiae deletion strains, locus YOR070C, strain gyp1, stronger effect = lower value 1 | S. cerevisiae deletion strains, locus YOR080W, strain dia2, stronger effect = lower value 0.984 | S. cerevisiae deletion strains, locus YOR083W, strain WHI5, stronger effect = lower value 0.987 | S. cerevisiae deletion strains, locus YOR106W, strain vam3, stronger effect = lower value 0.947 | S. cerevisiae deletion strains, locus YOR136W, strain idh2, stronger effect = lower value 0.997 | S. cerevisiae deletion strains, locus YOR144C, strain elg1, stronger effect = lower value 0.987 | S. cerevisiae deletion strains, locus YOR184W, strain ser1, stronger effect = lower value 0.984 | S. cerevisiae deletion strains, locus YOR231W, strain MKK1, stronger effect = lower value 1 | S. cerevisiae deletion strains, locus YOR265W, strain rbl2, stronger effect = lower value 1.01 | S. cerevisiae deletion strains, locus YOR290C, strain snf2, stronger effect = lower value 0.997 | S. cerevisiae deletion strains, locus YOR316C, strain cot1, stronger effect = lower value 0.967 | S. cerevisiae deletion strains, locus YPL051W, strain arl3, stronger effect = lower value 1.01 | S. cerevisiae deletion strains, locus YPL055C, strain LGE1, stronger effect = lower value 0.964 | S. cerevisiae deletion strains, locus YPL078C, strain atp4, stronger effect = lower value 0.999 | S. cerevisiae deletion strains, locus YPL106C, strain sse1, stronger effect = lower value 0.984 | S. cerevisiae deletion strains, locus YPL240C, strain hsp82, stronger effect = lower value 0.999 | S. cerevisiae deletion strains, locus YPL241C, strain CIN2, stronger effect = lower value 0.985 | S. cerevisiae deletion strains, locus YPL256C, strain CLN2, stronger effect = lower value 1.01 | S. cerevisiae deletion strains, locus YPR119W, strain clb2, stronger effect = lower value 0.983 | S. cerevisiae deletion strains, locus YPR141C, strain kar3, stronger effect = lower value 0.951 | S. cerevisiae deletion strains, locus YPR163C, strain tif3, stronger effect = lower value 0.99 | S. cerevisiae deletion strains, locus YPR167C, strain met16, stronger effect = lower value 0.984 | S. cerevisiae deletion strains, strain wtn01, stronger effect = lower value 0.977 | S. cerevisiae strains, strain wild type, stronger effect = lower value 0.985
